Laboratory results published in PubChem BioAssay.
Where “and” joins values, the source holds several entries; their conditions need not be identical. Equal values may be shown once. For some of these results: Results with a measured potency or affinity are listed apart. Calls of active or inactive are those of the source. Unless noted, no rule for the calls is given here.

Assays:
[1] = antimalarial activity against Dd2 strain (AID 2302;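 active = growth inhibition above 50% at the single 2 µM test dose, taken to imply half-maximal potency below 2 µM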;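 also: 0% = DMSO untreated growth and 100% = chloroquine plus artemisinin killed control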); conditions: P. falciparum Dd2 in RBCs, LDH growth readout, 72 h; at 2 µM; active compounds read high
[2] = human hepatoma cell viability loss – ATP luminescence, cytotoxicity control for P. falciparum antimalarial project, primary screen (AID 2303;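 active = inhibition above 50%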;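 also: 0% = DMSO wells and 100% = digitonin-killed cells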); conditions: HepG2 viability, 24-48 h, at 10 µM, active compounds read high
[3] = molecular target: L-lactate dehydrogenase (Plasmodium falciparum (isolate CDC / Honduras)) (UniProt Q27743); assay: PfLDH activity inhibition – cell lysate, 3D7 strain, counter-screen for P. falciparum growth inhibition project (AID 2304);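 also: 0% = vehicle and 100% = reference inhibitor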; conditions: P. falciparum 3D7 crude extract, LDH APAD/NBT absorbance; at 2 µM; active compounds read high
Chain of L-lactate dehydrogenase (Plasmodium falciparum (isolate CDC / Honduras)) (Q27743 whole entry, looked up): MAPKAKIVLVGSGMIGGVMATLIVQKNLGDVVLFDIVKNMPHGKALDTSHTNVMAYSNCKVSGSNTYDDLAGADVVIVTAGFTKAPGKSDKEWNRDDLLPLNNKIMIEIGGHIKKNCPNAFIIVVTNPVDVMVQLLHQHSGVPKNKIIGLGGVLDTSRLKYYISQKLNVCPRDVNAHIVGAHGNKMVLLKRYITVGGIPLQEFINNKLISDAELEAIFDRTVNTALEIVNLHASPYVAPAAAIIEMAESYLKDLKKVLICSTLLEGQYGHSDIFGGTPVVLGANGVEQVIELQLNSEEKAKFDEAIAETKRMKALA

[4] = inhibition of 3D7 malaria parasite growth – strain 3D7 (AID 2306);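 also: 0% = DMSO wells and 100% = chloroquine plus artemisinin control wells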; conditions: P. falciparum 3D7 erythrocytic growth, LDH absorbance, 72 h; at 2 µM; active compounds read high
[5] = molecular target: Calcium-dependent protein kinase 1 (Plasmodium falciparum (isolate 3D7)) (UniProt P62344); assay: PfCDPK1 kinase inhibitors, biochemical, TCAMS library (AID 1159585; cut-off not given, nearly all actives have IC50 up to about 0.98 µM;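 also: inhibitors leave more ATP so luminescence rises with inhibition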); conditions: recombinant PfCDPK1, Kinase-Glo ATP depletion luminescence
Chain of Calcium-dependent protein kinase 1 (Plasmodium falciparum (isolate 3D7)) (P62344 whole entry, looked up): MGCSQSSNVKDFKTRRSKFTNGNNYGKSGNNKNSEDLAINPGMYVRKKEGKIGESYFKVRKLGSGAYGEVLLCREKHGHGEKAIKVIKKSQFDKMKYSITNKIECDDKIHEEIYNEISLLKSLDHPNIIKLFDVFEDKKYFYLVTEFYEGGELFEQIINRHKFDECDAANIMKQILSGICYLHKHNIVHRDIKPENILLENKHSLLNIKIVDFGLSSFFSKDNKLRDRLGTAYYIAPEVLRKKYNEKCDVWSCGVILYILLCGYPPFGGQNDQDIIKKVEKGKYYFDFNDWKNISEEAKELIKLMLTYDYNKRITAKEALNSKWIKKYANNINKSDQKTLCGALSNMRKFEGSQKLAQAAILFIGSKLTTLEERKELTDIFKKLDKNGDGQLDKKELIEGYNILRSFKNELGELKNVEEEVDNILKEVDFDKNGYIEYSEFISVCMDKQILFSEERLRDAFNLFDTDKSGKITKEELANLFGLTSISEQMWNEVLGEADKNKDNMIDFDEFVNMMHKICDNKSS

[6] = molecular target: Plasmodium falciparum protein kinase 6 (PK6, PF3D7_1337100) (UniProt Q8IDW1); assay: PfPK6 kinase inhibitors, biochemical, TCAMS library (AID 1159586); conditions: recombinant PfPK6, Kinase-Glo ATP depletion luminescence
Chain of Plasmodium falciparum protein kinase 6 (PK6, PF3D7_1337100) (Q8IDW1 1-305): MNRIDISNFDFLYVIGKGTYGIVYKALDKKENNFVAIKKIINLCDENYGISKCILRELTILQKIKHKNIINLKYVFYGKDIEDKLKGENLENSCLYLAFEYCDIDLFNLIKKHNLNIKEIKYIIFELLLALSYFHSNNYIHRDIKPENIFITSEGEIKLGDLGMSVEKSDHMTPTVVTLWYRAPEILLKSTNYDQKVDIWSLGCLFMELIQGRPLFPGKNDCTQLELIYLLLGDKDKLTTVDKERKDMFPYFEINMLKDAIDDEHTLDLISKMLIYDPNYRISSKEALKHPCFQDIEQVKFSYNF

[7] = molecular target: Protein kinase 7 (PK7), Plasmodium falciparum 3D7 (PF3D7_0213400) (UniProt Q7YTF7); assay: inhibition of Plasmodium PK7 catalytic activity – biochemical, TCAMS antimalarial set, Kinase-Glo luminescence (AID 1159587); conditions: recombinant PfPK7, Kinase-Glo ATP depletion luminescence
Chain of Protein kinase 7 (PK7), Plasmodium falciparum 3D7 (PF3D7_0213400) (Q7YTF7 1-343): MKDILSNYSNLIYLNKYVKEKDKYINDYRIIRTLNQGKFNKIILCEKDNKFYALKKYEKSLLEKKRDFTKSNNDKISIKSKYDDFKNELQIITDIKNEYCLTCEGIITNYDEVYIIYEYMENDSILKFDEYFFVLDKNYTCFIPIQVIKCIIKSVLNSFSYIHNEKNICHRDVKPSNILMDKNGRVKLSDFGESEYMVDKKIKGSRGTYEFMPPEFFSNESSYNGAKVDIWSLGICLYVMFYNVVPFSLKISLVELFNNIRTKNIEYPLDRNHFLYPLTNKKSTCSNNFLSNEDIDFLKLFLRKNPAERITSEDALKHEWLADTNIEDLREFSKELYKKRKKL

[8] = molecular target: Calcium-dependent protein kinase 4 (Plasmodium falciparum (isolate 3D7)) (UniProt Q8IBS5); assay: PfCDPK4 kinase inhibitors, biochemical, TCAMS library (AID 1159588; cut-off not given, nearly all actives have IC50 up to about 0.91 µM); conditions: recombinant PfCDPK4, Kinase-Glo ATP depletion luminescence
Chain of Calcium-dependent protein kinase 4 (Plasmodium falciparum (isolate 3D7)) (Q8IBS5 whole entry, looked up): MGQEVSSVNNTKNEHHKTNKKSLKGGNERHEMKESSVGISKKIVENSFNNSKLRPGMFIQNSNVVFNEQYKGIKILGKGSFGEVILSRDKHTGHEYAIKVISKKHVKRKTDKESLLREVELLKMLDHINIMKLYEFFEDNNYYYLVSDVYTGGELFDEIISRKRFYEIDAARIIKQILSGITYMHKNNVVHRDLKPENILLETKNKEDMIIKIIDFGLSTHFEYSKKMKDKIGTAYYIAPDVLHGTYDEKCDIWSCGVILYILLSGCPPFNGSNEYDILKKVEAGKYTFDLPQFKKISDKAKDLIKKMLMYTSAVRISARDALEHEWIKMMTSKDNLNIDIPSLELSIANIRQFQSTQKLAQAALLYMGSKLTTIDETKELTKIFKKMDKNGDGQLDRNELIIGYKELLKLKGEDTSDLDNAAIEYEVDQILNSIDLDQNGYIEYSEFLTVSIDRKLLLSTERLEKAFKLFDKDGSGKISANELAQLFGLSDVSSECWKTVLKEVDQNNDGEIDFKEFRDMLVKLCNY

N#Cc1c(F)cc(N2CCC(NCC[C@H](N)Cc3ccc(F)c(F)c3)CC2)cc1F
active: inhibition [2] 70% | growth inhibition [4] 102%
inactive: growth inhibition [1] 26% | inhibition [3] 4% | outcome [5] | outcome [6] | outcome [7] | outcome [8]

COc1ccc(CN2CCN(CCOC(c3ccccc3)c3ccc(Cl)cc3)CC2)c(O)c1 (centres undefined)
inactive: inhibition [2] 12% | inhibition [3] 0% | outcome [5] | outcome [6] | outcome [7] | outcome [8]
active: growth inhibition [1] 98% | growth inhibition [4] 99%

O=C(NCc1ccccc1)c1nn(CCCN2CCC3(CC2)C(=O)NCN3c2ccccc2)cc1-c1ccc(Cl)c(Cl)c1
inactive: growth inhibition [1] 21% | inhibition [2] 6% | inhibition [3] -5% | outcome [5] | outcome [6] | outcome [7] | outcome [8]
active: growth inhibition [4] 88%

Cc1[nH]c2cc(F)ccc2c1C1=CCN(CCCCC2(C)C(=O)Nc3c(F)cccc32)CC1 (centres undefined)
active: growth inhibition [1] 89% | growth inhibition [4] 96%
inactive: inhibition [2] 15% | inhibition [3] -7% | outcome [5] | outcome [6] | outcome [7] | outcome [8]

CC[C@H]1CN2CC[C@@H]1C[C@H]2[C@H](O)c1cc(N2CCC(O)(c3ccc(Cl)cc3)CC2)nc2ccc(OC)cc12
inactive: inhibition [2] 21% | inhibition [3] -8% | outcome [5] | outcome [6] | outcome [7] | outcome [8]
active: growth inhibition [1] 98% | growth inhibition [4] 101%

COc1ccc(OC)c([C@H](O)[C@@H](C)NCc2cc(Cl)ccc2O)c1
inactive: inhibition [2] 11% | inhibition [3] 4% | outcome [5] | outcome [6] | outcome [7] | outcome [8]
active: growth inhibition [1] 99% | growth inhibition [4] 97%

CCC1(C)CC(CCNCc2ccccc2O)(c2ccc(F)cc2)CCO1 (centres undefined)
inactive: growth inhibition [1] 32% | inhibition [2] 20% | inhibition [3] 6% | outcome [5] | outcome [6] | outcome [7] | outcome [8]
active: growth inhibition [4] 98%

O=c1c2ccccc2nc(C=Cc2ccc([N+](=O)[O-])cc2)n1-c1ccccn1
active: growth inhibition [1] 96% | growth inhibition [4] 98%
inactive: inhibition [2] 5% | inhibition [3] -1% | outcome [5] | outcome [6] | outcome [7] | outcome [8]

COc1ccc2[nH]cc(C3CCN(Cc4ccc(NC(=O)c5ccc(-c6ccccc6)cc5)cc4)CC3)c2c1
active: growth inhibition [1] 72% | growth inhibition [4] 101%
inactive: inhibition [2] 24% | inhibition [3] -6% | outcome [5] | outcome [6] | outcome [7] | outcome [8]

CNCCCCCCOc1ccc(CC(C)NCC(O)c2cccc(C(F)(F)F)c2)cc1 (centres undefined)
inactive: inhibition [3] 3% | outcome [5] | outcome [6] | outcome [7] | outcome [8]
active: growth inhibition [1] 79% | inhibition [2] 99% | growth inhibition [4] 101%

Cc1cc(C)c(CC(C)NCC(O)c2cccc(C(F)(F)F)c2)c(C)c1 (centres undefined)
inactive: inhibition [2] 0% | inhibition [3] 5% | outcome [5] | outcome [6] | outcome [7] | outcome [8]
active: growth inhibition [1] 99% | growth inhibition [4] 100%

O=C(/C=C/c1cc(F)cc(C(F)(F)F)c1)N1CCC(CN2CCC(c3c[nH]c4ccccc34)CC2)CC1
active: growth inhibition [1] 74% | growth inhibition [4] 101%
inactive: inhibition [2] 32% | inhibition [3] 3% | outcome [5] | outcome [6] | outcome [7] | outcome [8]

C=CCOc1ccccc1CNCC(O)c1cccc(C(F)(F)F)c1 (centres undefined)
active: growth inhibition [1] 98% | growth inhibition [4] 99%
inactive: inhibition [2] 10% | inhibition [3] -1% | outcome [5] | outcome [6] | outcome [7] | outcome [8]

COC(=O)c1ccc(CC(C)NCC(O)c2ccc(Cl)c(Cl)c2)cc1 (centres undefined)
active: growth inhibition [4] 87%
inactive: growth inhibition [1] 33% | inhibition [2] -1% | inhibition [3] 0% | outcome [5] | outcome [6] | outcome [7] | outcome [8]

Cc1c(C)c2c(c(C)c1O)CC[C@@](C)(C(=O)N1CCC(CN3CCC(c4c[nH]c5ccccc45)CC3)CC1)O2
inactive: inhibition [2] 21% | inhibition [3] 3% | outcome [5] | outcome [6] | outcome [7] | outcome [8]
active: growth inhibition [1] 90% | growth inhibition [4] 98%

CC[C@H]1CN2CC[C@@H]1C[C@H]2[C@H](O)c1cc(-c2ccccc2)nc2ccc(O)cc12
active: growth inhibition [1] 99% | growth inhibition [4] 99%
inactive: inhibition [2] 14% | inhibition [3] -2% | outcome [5] | outcome [6] | outcome [7] | outcome [8]

O=C(/C=C/c1cccc(F)c1)NC1CCC(CN2CCC(c3c[nH]c4ccccc34)CC2)CC1 (centres undefined)
active: growth inhibition [4] 98% and 99%
inactive: growth inhibition [1] 31% and 28% | inhibition [2] 39% and 35% | inhibition [3] -1% and 0% | outcome [5] | outcome [6] | outcome [7] | outcome [8]

O=C(/C=C/c1ccc(Cl)c(Cl)c1)N1CCC(CN2CCC(c3c[nH]c4cc(C(F)(F)F)ccc34)CC2)CC1
inactive: growth inhibition [1] 38% | inhibition [2] 6% | inhibition [3] -5% | outcome [5] | outcome [6] | outcome [7] | outcome [8]
active: growth inhibition [4] 99%

C=Cc1cc(OC)c2c(c1)c(=O)oc1c2cc(OC)c2c(O)ccc([C@H]3O[C@H]([C@@H](C)O)[C@H](O)[C@H]3O)c21
inactive: growth inhibition [1] 41% | inhibition [2] 33% | inhibition [3] 0% | outcome [5] | outcome [6] | outcome [7] | outcome [8]
active: growth inhibition [4] 95%

Cc1cc(N)nc2cc(CNCCc3ccccc3Br)ccc12
active: growth inhibition [1] 93% | growth inhibition [4] 101%
inactive: inhibition [2] 47% | inhibition [3] 0% | outcome [5] | outcome [6] | outcome [7] | outcome [8]

CCCc1c(C(=O)NC2CCC(CN3CCC(c4c[nH]c5ccccc45)CC3)CC2)cnn1-c1ccccc1 (centres undefined)
inactive: growth inhibition [1] 7% | inhibition [2] 33% | inhibition [3] -1% | outcome [5] | outcome [6] | outcome [7] | outcome [8]
active: growth inhibition [4] 92%

COC(=O)c1ccc(CC(C)NCC(O)c2ccccc2Cl)cc1 (centres undefined)
inactive: inhibition [2] 1% | inhibition [3] 1% | outcome [5] | outcome [6] | outcome [7] | outcome [8]
active: growth inhibition [1] 55% | growth inhibition [4] 94%

Cc1ccccc1C1=CCN(CCCN2c3ccccc3Sc3ccc(Cl)cc32)CC1
active: growth inhibition [4] 90%
inactive: growth inhibition [1] 30% | inhibition [2] 14% | inhibition [3] 5% | outcome [5] | outcome [6] | outcome [7] | outcome [8]
